Rows were chosen to be rich in hits. Some 7.7% of all compounds tested hit in one or more screens of this group.
TbPYK inhibitor – qHTS of Trypanosoma Brucei Inhibitors. TbPYK enzyme, Kinase-Glo Plus ATP luminescence, 45 min. pyruvate kinase (Trypanosoma brucei), Q57TT1. Potency, µM (series often up to 76.8 µM), actives largely listed as inhibitors. 410,000 compounds, 0.12% hits; note: nearly all actives have a fitted effect of over 50% in size
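Enzyme and substrate buffer are dispensed first and compound is pin-transferred. ADP at 130 uM final then starts the reaction, which runs 45 min at room temperature. Detection reagent is added for 10 min before luminescence is imaged.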
FBPA Giardia inh – qHTS Assay for Inhibitors of Fructose-1,6-bisphosphate Aldolase from Giardia Lamblia; purified Giardia FBPA; Potency, µM (titrated, usually from 59.6 µM), most hits filed as inhibitors; 290,000 compounds, 0.71% hits; AID 2451, 2010; note: nearly all actives have a fitted effect of over 55% in size
Target sequence (A8B2U2 whole entry, looked up): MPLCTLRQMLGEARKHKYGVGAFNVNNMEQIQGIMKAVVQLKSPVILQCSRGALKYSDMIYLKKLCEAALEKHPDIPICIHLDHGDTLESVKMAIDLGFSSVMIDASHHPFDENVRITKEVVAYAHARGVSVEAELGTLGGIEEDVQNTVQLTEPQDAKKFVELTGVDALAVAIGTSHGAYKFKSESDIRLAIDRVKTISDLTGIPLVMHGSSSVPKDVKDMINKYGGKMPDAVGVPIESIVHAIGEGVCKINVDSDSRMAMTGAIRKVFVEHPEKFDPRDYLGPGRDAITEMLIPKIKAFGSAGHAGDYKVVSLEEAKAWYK
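Giardia FBPA (40 nM reagent) was preincubated 10 min at RT with compound (up to 57.5 uM final), then substrate plus GAPDH/TPI/NAD/arsenate coupling system with diaphorase/resazurin was added; resorufin fluorescence (525/598 nm) was read after 20 min.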
HCMV inh – qHTS Assay for inhibitors of the human cytomegalovirus (HCMV) | 410,000 compounds, 4.5% hits | HFF cells, HCMV-luciferase reporter, 72 h; hits give low values | AID 1259415, 2018 | activity change, negative = inhibition, % at 57.5 µM; in the data active = activity change below about -60%; inconclusive = no clear call, values can overlap the other calls; inactive = above about -39%
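Two-dose cell screen: HFF monolayers treated with compounds and infected with luciferase-expressing HCMV at 1 PFU/cell, 72 h at 37C, then lysed for luciferase measurement.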
Sm TGR block – qHTS Assay for the Inhibitors of Schistosoma Mansoni Peroxiredoxins | 360,000 compounds, 3% hits | Potency, µM (series often up to 114 µM), hits mostly inhibitors | purified TGR, DTNB reduction, TNB absorbance 405 nm; note: nearly all actives have a fitted effect of over 60% in size
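Kinetic colorimetric format: TGR-catalysed, NADPH-driven DTNB reduction monitored via TNB absorbance. Enzyme dispensed at 20 nM; compound exposure 15 min at room temperature before reaction start.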
RE007 growth inh – qHTS Assay for Inhibitors of the HIV-1 protein Vpr; S. pombe RE007 Vpr strain, BacTiter-Glo ATP luminescence, 24 h; Potency, µM (series often up to 92.2 µM), most hits filed as inhibitors; 360,000 compounds, 0.21% hits; active = well fitted falling curve with a large enough effect; inconclusive = small, poorly fitted or top-dose-only effect; inactive = no such curve, though single readings can be large or run the other way; note: nearly all actives have a fitted effect of over 50% in size
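Fission yeast strain RE007, carrying one chromosomally integrated HIV-1 vpr copy, was seeded at OD 0.01 in PMG+AL medium with 23 nL pinned compound. After 24 h at 30 °C and 99% humidity, viability was read by BacTiter-Glo luminescence.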
FMDV antiviral – High Throughput Screening for Foot and Mouth Disease Virus Antivirals | FMDV antiviral cell-based qHTS | Potency, µM (series often up to 57.9 µM), most hits filed as inhibitors | 410,000 compounds, 1.2% hits; calls by dose curve; tested in HEK293T cells; note: read-out not given here; nearly all actives have a fitted effect of over 45% in size
Large screens that a line does not name were inactive. Unless noted, calls come from the whole dose curve; as a rule, active = well fitted curve in the direction sought with a large enough effect; inconclusive = small, poorly fitted or top-dose-only effect, or another doubt; inactive = no such curve, though single readings can be large; an effect the other way counts as inactive or inconclusive.

CCOC(=O)c1c(S(=O)(=O)NCC(=O)Nc2ccc(C)c(N(C)C)c2)c(C)n(C)c1C	none (no result: FBPA Giardia inh, RE007 growth inh)
COCCn1c(=NC(=O)C2COc3ccccc3O2)sc2cc(S(N)(=O)=O)ccc21 (stereo not given)	none
C[C@H]1CC[C@]2(NC1)O[C@H]1C[C@H]3[C@@H]4CC[C@H]5C[C@@H](O)CC[C@]5(C)[C@H]4CC[C@]3(C)[C@H]1[C@@H]2C	none (no result: TbPYK inhibitor, FBPA Giardia inh, HCMV inh, Sm TGR block, RE007 growth inh)
CCn1nc(C)cc1C(=O)NCC1Cc2cc(C)cc(-c3ccccc3C(=O)OC)c2O1 (stereo not given)	none (no result: TbPYK inhibitor, FBPA Giardia inh, HCMV inh, Sm TGR block, RE007 growth inh)
O=C(CCN1C(=O)c2ccccc2Sc2ncccc21)Nc1ccc(F)cc1	Sm TGR block 15.8µM (no result: FBPA Giardia inh, RE007 growth inh)
CC(=O)N1[C@H](C)C=C[C@]1(Cc1ccccc1)C(=O)NCc1ccc(C)o1	none (no result: TbPYK inhibitor, HCMV inh, Sm TGR block, RE007 growth inh, FMDV antiviral)
O=C(/C=C/c1ccc(OCCCF)cc1)Nc1ccnc(-c2ccncc2)n1	HCMV inh inconclusive, FMDV antiviral 22µM
Cc1ccc(CCNC(=O)C2CC(c3cc(C(F)(F)F)cc(C(F)(F)F)c3)=NO2)cc1 (stereo not given)	none
NS(=O)(=O)c1ccc(N/N=C/c2ccc(C(=O)O)cc2)c([N+](=O)[O-])c1	none
Nc1cccc2c1C(=O)N(C(=O)/C=C/c1ccc(F)cc1)C2=O	RE007 growth inh inconclusive, FMDV antiviral 40µM
CCOC(=O)[C@]12Cc3cc(Cl)ccc3[C@H]1N(Cc1ccccc1)C(=O)c1ccccc12	FMDV antiviral inconclusive (no result: FBPA Giardia inh, Sm TGR block)
COc1cc(OC)c(C(=O)N/N=C/c2ccoc2)cc1OC	HCMV inh -69
C/C(CCN1CCCc2nc(C)c(C)cc21)=N\OC[C@@H](O)COCc1ccco1	none (no result: TbPYK inhibitor, HCMV inh, Sm TGR block, RE007 growth inh, FMDV antiviral)
Cc1ccc(Cl)cc1N1C(=O)CC(Sc2ncccn2)C1=O (stereo not given)	Sm TGR block 25µM
O=C(/C=C/c1cccnc1)c1ccc([N+](=O)[O-])cc1	FBPA Giardia inh inconclusive, Sm TGR block 8.91µM
CCOC(=O)c1cccc(NC(=O)CCc2c(C)nn(-c3ccc(N4CCCC4)nn3)c2C)c1	none (no result: FBPA Giardia inh, RE007 growth inh)
O=C1C(=C(I)I)c2ccccc2-c2ccccc21	HCMV inh -100.1, RE007 growth inh 14.1µM, FMDV antiviral 17.8µM (no result: FBPA Giardia inh, Sm TGR block)
COc1ccccc1NC1=C(N2CCCCC2)C(=O)c2ccccc2C1=O	FBPA Giardia inh inconclusive, Sm TGR block inconclusive, RE007 growth inh inconclusive, FMDV antiviral 10µM (no result: HCMV inh)
CCN(CC)c1ccc(/C=C(\C#N)C(N)=O)cc1	none
COc1cccc(-c2ccnc(-n3ncc(C(=O)N(C)CCc4ccccn4)c3C)n2)c1	none (no result: TbPYK inhibitor, FBPA Giardia inh, HCMV inh, Sm TGR block, RE007 growth inh)
COc1ccc(C)cc1NC(=O)c1ccccc1NS(=O)(=O)c1ccc(Cl)s1	HCMV inh -61.1 (no result: Sm TGR block)
Cc1sc2nc3ccc(NCc4ccco4)nn3c(=O)c2c1C	Sm TGR block 35.5µM
COc1ccc(OC)c(/C=N/NC(=O)CCc2ccc(O)c(O)c2)c1	Sm TGR block 20µM
O=C(NCc1ccco1)C1CC(c2c(Cl)cccc2Cl)=NO1 (stereo not given)	Sm TGR block 40µM
CC(C)CC(=O)Nc1nc2c(s1)CC(C(C)(C)C)CC2 (stereo not given)	none (no result: FBPA Giardia inh, RE007 growth inh)
C=C(C)CSC1=C(C#N)C(c2ccccc2Cl)CC(=O)N1 (stereo not given)	TbPYK inhibitor 13µM
CC(=O)N1CCC2(CC1)C/C(=N\NC(=S)Nc1ccccc1F)c1cc(O)ccc1O2	HCMV inh -82
COc1ccc(CN2CCN(S(=O)(=O)c3ccc(F)cc3)CC2)cc1OC	HCMV inh -60
CCOc1ccc2[nH]c(SCC(=O)OC)c([N+](=O)[O-])c2c1	Sm TGR block 45µM
COc1ccc(Nc2nccc3[nH]c(-c4ccccc4OC)cc23)cc1	none (no result: TbPYK inhibitor, FBPA Giardia inh, Sm TGR block, RE007 growth inh, FMDV antiviral)

Screening results as filed in PubChem BioAssay.
